Assay outcomes deposited in PubChem BioAssay by National Center for Advancing Translational Sciences (NCATS).
Rows were chosen to be rich in hits. Some 8% of all compounds tested hit in one or more screens of this group.
SARS PLpro yeast – qHTS of Yeast-based Assay for SARS-CoV PLP | S. cerevisiae expressing SARS-CoV PLpro, growth rescue | Potency, µM (top dose mostly 32.9 µM), for inactives: top-dose activity, positive = growth rescue, hits mostly activators | hit rate 0.19% among 330,000; calls by dose curve; further: potency means the concentration at half of the fitted maximal effect; 0% is about no effect; nearly all actives have a fitted effect of over 55% in size
FMDV antiviral – High Throughput Screening for Foot and Mouth Disease Virus Antivirals. FMDV antiviral cell-based qHTS. Potency, µM (titrated, usually from 57.9 µM), for the others: at the top dose activity change, negative = inhibition, hits mostly inhibitors. hit rate 1.2% among 410,000. AID 1159524, 2015; calls by dose curve; tested in HEK293T cells; further: read-out not given here; potency means the concentration at half of the fitted maximal effect; on the % scale 0 is the no-effect control and ±100 the full control effect; nearly all actives have a fitted effect of over 45% in size
MARV entry inh – qHTS for inhibitors of binding or entry into cells for Marburg Virus. AID 540276, 2011. hit rate 1.8% among 300,000. Potency, µM (titrated, usually from 37.8 µM), for inactives: at the highest dose activity change, negative = inhibition, hits mostly inhibitors. Marburg virus pseudotyped entry inhibition, cell reporter; calls by dose curve; tested in HEK293 cells; further: potency means the concentration at half of the fitted maximal effect; on the % scale 0 is the no-effect control and ±100 the full control effect
LASV entry inh – qHTS for Inhibitors of binding or entry into cells for Lassa Virus | Potency, µM (titrated, usually from 37.9 µM), for inactives: at the highest dose activity change, negative = inhibition, actives largely listed as inhibitors | Lassa virus pseudotype entry inhibition, cell reporter | hit rate 1.2% among 300,000; calls by dose curve; tested in HEK293 cells; further: potency means the concentration at half of the fitted maximal effect; on the % scale 0 is the no-effect control and ±100 the full control effect; nearly all actives have a fitted effect of over 50% in size
HCV inh – qHTS Assay for Inhibitors of Hepatitis C Virus (HCV). hit rate 3.4% among 340,000. Potency, µM (highest dose often 41.8 µM), for inactives: top-dose activity change, negative = inhibition, usual class: inhibitors. Huh7.5.1 HCVcc-Cre infection, luciferase reporter, 44 h; active means well fitted inhibition curve with a large enough effect; inconclusive means small, poorly fitted or top-dose-only effect, or another doubt; inactive means no such curve, though single readings can be large or run the other way; further: potency means the concentration at half of the fitted maximal effect; on the % scale 0 is the no-effect control and ±100 the full control effect
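1,000 cells/well; 4 h culture; + compound; + HCVcc-Cre (~0.5 moi); 44 h; luciferase substrate, RT 15 min; read 15 sec.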
HCMV antiviral – qHTS Assay for inhibitors of the human cytomegalovirus (HCMV); HFF cells, HCMV-luciferase reporter, 72 h; active compounds read low; activity change, negative = inhibition, % at 57.5 µM; hit rate 4.5% among 410,000; AID 1259415, 2018; in the data active means activity change below about -60%; inconclusive means no clear call, values can overlap the other calls; inactive means above about -39%; further: on the % scale 0 is the no-effect control and ±100 the full control effect
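Human foreskin fibroblasts infected with luciferase-reporter HCMV at MOI 1 PFU/cell, compounds at two doses. Luciferase measured 72 h post infection; normalized to buffer-only basal and Salinomycin (10uM) controls.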
* hit, by the source's call; ? = inconclusive; nt = no result shown; [ ] = another dose, or the depositor's remark.

SMILES	SARS PLpro yeast	FMDV antiviral	MARV entry inh	LASV entry inh	HCV inh	HCMV antiviral
c1ccc(CNc2ncnc3sc4c(c23)CCCC4)nc1	-0.8%	?	-16.9%	6.9%	?	?
O=C(Nc1ccc(CN2CCOCC2)cc1)c1cc2ccccc2o1	0.5%	nt	?	-8.6%	35.5µM*	20.6
O=C(Cn1c(=O)n(Cc2ccco2)c(=O)c2c3c(sc21)CCCC3)Nc1ccccc1	-6.2%	-14.5%	?	-7.4%	?	0.9
CCCN(CC(=O)Nc1cccc(Br)c1)CC(=O)Nc1ccc(F)c(F)c1F	-21.8%	-12.0%	?	-20.6%	?	11.0
CCCc1nnc(SCC(=O)N2CCCC2)n1CC1CCCO1 (stereo not drawn)	-2.5%	-5.4%	12.1%	-0.4%	5.3%	-7.7
COc1ccc(/C=C2\C(=O)N(c3c(Cl)cc(Cl)cc3Cl)N=C2NC(=O)c2cccc([N+](=O)[O-])c2)cc1	23.4%	11.2µM*	-0.5%	23.0%	-22.6%	nt
Cc1ccc(-c2csc3ncnc(OCC(=O)NC(=O)NCc4ccco4)c23)cc1	-6.6%	?	20.6µM*	?	-22.9%	-20.3
Cc1cc(C(=O)N/N=C/c2cc(Br)ccc2OC(=O)c2ccccc2Cl)n[nH]1	0.0%	-13.2%	10µM*	10µM*	?	?
O=C(Oc1c(-c2ccccc2)oc2ccccc2c1=O)c1ccccc1	-0.4%	20.9%	-21.6%	?	-29.6%	-81.9*
CC(=O)c1ccccc1NC(=O)c1ccc(N2CCCC2=O)cc1	-0.7%	-7.7%	5.4%[46.1 µM]	11.2µM*	12.6µM*	-9.2
Cc1nn(C(=O)c2ccccc2)c(C)c1Sc1ccc(Cl)cc1	nt	28.2µM*	nt	0.2%[46.1 µM]	nt	-74.4*
CCCN1C(=O)S/C(=C/c2ccc(N3CCOCC3)o2)C1=O	-3.6%	30.3%	-5.6%[46.1 µM]	18.0%[46.1 µM]	?	-78.8*
COc1cc(CNCCCN2CCOCC2)ccc1OCC(=O)Nc1cccc(C(F)(F)F)c1	-7.0%	3.7%	?	?	10µM*	42.7
Cc1ccc2c(c1)c(C)c(C)n2CC(O)Cn1nc(C)cc1C (stereo not drawn)	1.8%	5.0%	-5.0%	-0.1%	-16.6%	-20.8
CCn1c(N2CCC(Cc3ccccc3)CC2)nc2c1c(=O)[nH]c(=O)n2C	-5.7%	28.2µM*	?	?	-23.1%	43.6
Cc1cc(C(=O)OCC(=O)N2CC(=O)Nc3ccccc32)c(C)n1-c1ccccc1	11.2%	0.0%	?	?	?	?
Cc1cccc(C(=O)Nc2ccc3ccccc3c2)c1	-6.4%	24.6%	nt	nt	?	-101.7*
Cc1cccc(-c2nnc(SCc3nc4ccccc4[nH]3)n2Cc2ccco2)c1	0.7%	-27.0%	?	?	?	-60.6*
CCOC(=O)c1c(-c2ccc(OC)cc2)oc2ccc(OCc3ccccc3C)cc12	nt	2.6%	28.1%[46.1 µM]	-7.4%[46.1 µM]	nt	-13.2
Cc1ccc(CNc2nc3ccccc3n3c(C)nnc23)cc1	nt	-15.9%	nt	-20.5%[46.1 µM]	nt	-0.3
CCOCCCNC(=O)C(NC(=O)c1ccc(NC(C)=O)cc1)c1ccc(Cl)cc1 (stereo not drawn)	7.2%	0.1%	18.0%	-11.3%	0.2%	-62.9*
CC(=O)Nc1ccc(-c2csc(Nc3cccc(C)n3)n2)cc1	-0.7%	27.4%	-15.1%	?	12.6µM*	7.0
COc1cccc(-c2csc(N3CCN(C(=O)Nc4ccc(F)cc4)CC3)n2)c1	-78.8%	?	?	4.2%	7.94µM*	?
O=c1c2ccccc2oc2ccc(C#CC3(O)CCCCC3)cc12	nt	31.6µM*	nt	nt	?	-34.7
CCN(CC)c1ccc(/C=N/N=C(c2ccccc2)c2ccccc2)c(O)c1	9.0%	-17.8%	?	10.3µM*	?	2.7
SMILES	SARS PLpro yeast	FMDV antiviral	MARV entry inh	LASV entry inh	HCV inh	HCMV antiviral
COc1ccc(-c2c(C)nn3c(N4CCCCCC4)cc(C)nc23)cc1OC	-2.3%	-43.1%	?	-12.4%[46.1 µM]	11.2µM*	-61.4*
CCOc1ccc(C(=O)NNC(=O)CN2C(=O)NC3(CCCC3)C2=O)cc1	-8.2%	2.8%	-14.5%	3.7%	-1.5%	-101.9*
CC1Cc2ccccc2N1C(=O)Cn1c(=O)oc2cc(S(=O)(=O)NC3CCCC3)ccc21 (stereo not drawn)	8.2%	25.4%	-3.6%	nt	-8.2%	5.6
Cc1sc2ncnc(NCCCO)c2c1C	-0.7%	-2.1%	nt	nt	-11.3%	-18.0
N#CCCn1c(-c2nonc2NC(=O)c2ccccc2Cl)nc2ccccc21	3.8%	11.2%	?	-12.5%	2.2%	-3.3
CSc1nc(-c2ccccc2)nc2ccccc12	nt	nt	nt	nt	nt	32.6
O=C(O)C(Oc1ccc2ccc(=O)oc2c1)c1ccccc1 (stereo not drawn)	nt	-1.4%	nt	nt	nt	nt
COC(=O)C12OCC34C(CC5C(C)=C(O)C(=O)CC5(C)C3C(O)C1O)OC(=O)C(OC(=O)C=C(C)C)C24 (stereo not drawn)	nt	-41.9%	?	?	nt	-98.6*
COc1cc2c(cc1OC)C1C(=O)c3ccc4c(c3OC1CO2)CC(C(C)C)O4 (stereo not drawn)	nt	?	3.55µM*	?	?	-96.1*
COc1ccc(NS(=O)(=O)c2cccc(NC(=O)NC3CCCCC3)c2)cc1	-6.5%	-17.0%	?	2µM*	?	-60.0*
O=C(c1ccc2c(Cl)c3c(nc2c1)CCCC3)N1CCN(c2ccccc2)CC1	nt	-4.4%	-23.2%[46.1 µM]	-0.6%[46.1 µM]	nt	0.2
CC(C)c1ccc(NC(=O)CSc2nc(=O)n(Cc3ccccn3)c3c2CCC3)cc1	nt	0.0%	nt	-34.6%[46.1 µM]	nt	-102.3*
Cc1ccccc1CNC(=O)c1oc2c(c1C)-c1nn(Cc3ccc(Cl)cc3)cc1CC2	nt	-23.5%	nt	-20.6%[46.1 µM]	nt	-26.5
Cc1ccc2nc(SCC(=O)NCc3ccc(F)cc3)[nH]c2c1	0.3%	-27.4%	nt	nt	-4.3%	-64.6*
CCN1C(=O)NC(=O)/C(=C/c2cc(C)n(-c3sc(C)c(C)c3C#N)c2C)C1=O	-3.3%	-1.4%	?	?	17.4%	-35.4
Cc1ccc2c(c1)c1c(c(=O)n(-c3ccccc3)c(=O)n1Cc1ccccc1C)n2C	nt	-0.6%	nt	16.8%[46.1 µM]	nt	19.1
COc1ccc(/C=N/Nc2cc(C)nc3ccc(OC)cc23)c(OC)c1	10.1%	?	?	?	10µM*	-105.1*
Oc1ccc2ccccc2c1N=Nc1ccccc1F	-1.6%	19.3%	nt	nt	?	-0.5
CC[C@H](CC[C@@H](C)[C@H]1CC[C@H]2[C@@H]3CC=C4C[C@@H](O)CC[C@]4(C)[C@H]3CC[C@]12C)C(C)C	nt	-9.6%	nt	nt	nt	nt
NNC(=O)c1[nH]c2ccc([N+](=O)[O-])cc2c1-c1ccccc1	0.3%	-12.7%	nt	nt	?	-88.7*
COc1ccc(NS(=O)(=O)c2ccc(C)c(C(=O)N(C)Cc3ccc(C)cc3)c2)cc1	-6.8%	0.6%	?	11.2µM*	-10.1%	?
CCOc1ccc2nc3ccc4[nH]onc4c3c2c1	nt	nt	-6.8%	-12.5%	2.51µM*	?
CCOC(=O)c1c(-n2c(C)cc(/C=C3/C(=O)NC(=O)N(CC)C3=O)c2C)sc2c1CCCC2	nt	?	-4.7%	-23.1%	4.6%	-6.1
Cc1ccc(S(=O)(=O)N2CCN(C(=O)NCc3ccc(F)cc3)CC2)c(C)c1	-0.8%	-16.3%	?	-10.8%	-21.5%	-71.0*
